Results filed as inconclusive are left out. Activity calls are given as the source filed them. The call rests on the fitted dose curve; in most records, active means well fitted inhibition curve with a large enough effect; inconclusive means small, poorly fitted or top-dose-only effect; inactive means no such curve, though single readings can be large or run the other way.
assay: BET inhibitor-based combinations targeting novel dependencies in MECOM-rearranged (r) AML: SET-2 cell line (AID 2202231); settings: SET-2 AML cells viability, CellTiter-Glo luminescence, 48 h; viability: active compounds read low, series mostly up to about 46 µM; further: nearly all actives have a fitted effect of over 35% in size
Excerpt: Ecotropic viral insertion site 1 (EVI1) is located on chromosome 3q26.2 as part of the MECOM (MDS and EVI1 complex) locus. Under normal hematopoiesis, EVI1 is a regulator of hematopoietic stem cell maintenance and self-renewal and EVI1 levels decrease as the cells differentiate. In approximately 5-10% of de novo acute myeloid leukemia (AML) EVI1 is aberrantly expressed, including Chromosomal inv(3)(q21;q26.2) or t(3;3)(q21;q26.2) alterations (MECOM-r) that account for about 50% of AML with EVI1 overexpression 31. AMLs with high levels of EVI1 have a poor prognosis and an overall survival time averaging between 10-14 months. EVI1 overexpression confers resistance in leukemia cells, highlighting the need to develop new targeted therapies for EVI1 overexpressing AMLs.
Here, we performed an unbiased chemical drug screening by evaluating the single agent activity of a collection of 2,480 oncology-focused, approved and investigational drugs (NCATS Mechanism Interrogation Plates, MIPE v5.0) against a panel of seven AML cell lines. These included four MECOM-r cell-lines (AML-191, AML-194, UCSD-AML1 and HNT-34) and three non-MECOM-r AMLs (MV4-11, OCI-AML3 and SET-2). Exploiting the mechanistic redundancy built in the library, we identified target-level sensitivities in MECOM-r AML cells and relative activity as compared to other AML subtypes.
A collection of 2480 mechanistically annotated dugs (MIPE v5.0) was used to screen four 3q26.2 rearranged AML cell lines and three non-3q26.2 rearranged AML cell lines. This library purposely exploits redundancy by including multiple inhibitors of key onco-targets, while simultaneously encompassing mechanistic diversity, targeting more than 800 distinct mechanisms of action. Briefly, cells were seeded in 5 uL of growth media using a Multidrop Combi dispenser into 1536 well white polystyrene tissue culture treated plates (Corning) at a density of 500cells/well. For each cell-line, for each of the 2480 drugs in MIPE v5.0 library, an 11-point dose curve was generated via a 1536 pin-tool. Plates were incubated for 48 hr at standard incubator conditions, covered by a stainless steel gasketed lid to prevent evaporation. Cell viability was determined by luminescence based, Cell Titer Glo assay (Promega). In detail, 3 uL of Cell Titer Glo were added to each well and plates were incubated at room temperature for 15 min with a stainless-steel lid in place. Luminescence readings were taken using a Viewlux (PerkinElmer) with a 2 s exposure time per plate. Compound dose-response curves were normalized to DMSO and empty well controls on each plate. Quantitative drug activity data from dose-response curves was determined utilizing area Under the Curve (AUC) and Z-transformed AUC (Z-AUC, a mean-centering transformation applied to each individual cell-line screened).
Potency means the concentration at half of the fitted maximal effect.

Structure (SMILES)	viability	Potency
O=C(NC[C@H](O)CN1CCc2ccccc2C1)c1cc(NC2COC2)ncn1	97% (inactive)	–
Nc1[nH]c(=O)ncc1F	119% (inactive)	–
Cc1ccsc1C(=CCCN1CCC[C@@H](C(=O)O)C1)c1sccc1C	112% (inactive)	–
O=C(Nc1ccc(F)c(C(F)(F)F)c1)Nc1nnc(-c2ccncc2)s1	100% (inactive)	–
OC(CCN1CCCCC1)(c1ccccc1)C1CC2C=CC1C2 (stereo not given)	97.6% (inactive)	–
Cc1noc2c1-c1ccccc1C(c1ccc(Cl)cc1)=N[C@H]2CC(N)=O	–	2.35 µM (active)
CC(C)c1c(C(=O)Nc2ccccc2)c(-c2ccccc2)c(-c2ccc(F)cc2)n1CC[C@@H](O)C[C@@H](O)CC(=O)O	–	7.23 µM (active)
O=C(Nc1cccc(Cl)c1)Nc1ncc(CCNc2ncnc3ccsc23)s1	–	20.9 µM (active)
Cn1cncc1C(N)(c1ccc(Cl)cc1)c1ccc2c(c1)c(-c1cccc(Cl)c1)cc(=O)n2C (stereo not given)	–	14.8 µM (active)
CCC(=O)O[C@]1(C(=O)SCF)[C@H](C)C[C@H]2[C@@H]3C[C@H](F)C4=CC(=O)C=C[C@]4(C)[C@@]3(F)[C@@H](O)C[C@@]21C	114% (inactive)	–
Cc1ccn(-c2ccc(-c3ncco3)cc2)c(=O)c1-c1ccc2nc(N)ncc2c1	114% (inactive)	–
CN1CCC(=C2c3ccccc3C=Cc3ccccc32)CC1	–	13.2 µM (active)
NC1(c2ccc(-c3nc4ccn5c(=O)[nH]nc5c4cc3-c3ccccc3)cc2)CCC1	–	20.9 µM (active)
CNC(=O)c1nn(C)c2c1C(C)(C)Cc1cnc(Nc3ccc(N4CCN(C)CC4)cc3)nc1-2	–	0.833 µM (active)
Clc1ccccc1CN1CCc2sccc2C1	111% (inactive)	–
Nc1c2c(nc3ccccc13)CCCC2	102% (inactive)	–
Cc1ccccc1C(C(=O)NC1CCCCC1)N(C(=O)Cn1ccnc1C)c1cccc(F)c1 (stereo not given)	116% (inactive)	–
CCOCC(O)COc1ccc(NC(=O)CC[S+](C)C)cc1 (stereo not given)	62.2% (inactive)	–
CCNC(=O)c1cc2c(-c3cc(OCCN4CCCC4)c(Cl)cc3Cl)nc(N)nc2s1	–	2.88 µM (active)
Cc1ccc(S(=O)(=O)N[C@@H](Cc2ccccc2)C(=O)CCl)cc1	–	18.6 µM (active)

Structure (SMILES)	viability	Potency
Cc1ccc2c(c1)C(=O)[C@]1(O)CCN(c3ccccc3)C1=N2	110% (inactive)	–
O=C(O)CCNC(=O)c1ccc(N=Nc2ccc(O)c(C(=O)O)c2)cc1	118% (inactive)	–
CC(S)C(=O)NCC(=O)O (stereo not given)	114% (inactive)	–
Nc1ccn([C@@H]2O[C@H](CO)[C@@H](O)C2(F)F)c(=O)n1	–	0.0235 µM (active)
CO[C@@H]1[C@@H](OC(N)=O)[C@@H](O)[C@H](Oc2ccc3c(O)c(NC(=O)c4ccc(O)c(CC=C(C)C)c4)c(=O)oc3c2C)OC1(C)C	122% (inactive)	–
CC(C)NCC(O)COc1ccc(CCOCC2CC2)cc1 (stereo not given)	115% (inactive)	–
CN1CCN(c2ccc(OC(F)(F)F)c(Nc3ncc4c(n3)-c3c(c(C(N)=O)nn3CCO)CC4)c2)CC1	–	0.186 µM (active)
Nc1ncnc2c1c(COc1cccc(Cl)c1)nn2C1CCOCC1	99.8% (inactive)	–
CO[C@@H](C)Cn1c(=O)n(C)c2cnc3ccc(-c4cncc(C(C)(C)O)c4)cc3c21	–	0.934 µM (active)
CN(C(Cc1ccc(OS(=O)(=O)c2cccc3cnccc23)cc1)C(=O)N1CCN(c2ccccc2)CC1)S(=O)(=O)c1cccc2cnccc12 (stereo not given)	92.1% (inactive)	–
Nc1nc(F)nc2c1ncn2[C@@H]1O[C@H](CO)[C@@H](O)[C@@H]1O	–	14.8 µM (active)
COc1cccc2c1c(O)c(C(=O)N(C)c1ccc(C(F)(F)F)cc1)c(=O)n2C	40.7% (inactive)	–
CC(C)n1nc(-c2ccc3oc(N)nc3c2)c2c(N)ncnc21	–	0.148 µM (active)
Cc1cc(O)c2c(c1)C(=O)c1cccc(O)c1C2=O	116% (inactive)	–
O=C1c2ccccc2-[n+]2ccc3c([nH]c4ccccc43)c21	–	2.63 µM (active)
Cc1ccc2c(=O)c3cccc(CC(=O)O)c3oc2c1C	108% (inactive)	–
CCOc1cc(C(=O)Nc2ccc(Cl)c(-c3nc4ccccc4[nH]3)c2)cc(OCC)c1OCC	–	18.6 µM (active)
O=c1c(O)c(-c2ccc(O)c(O)c2)oc2cc(O)cc(O)c12	113% (inactive)	–
CN1CCc2c(c3ccccc3n2Cc2ccc(C(=O)NO)cc2)C1	–	20.9 µM (active)
CC(C)C[C@H](CO)Nc1nc(S[C@@H](C)c2ccccc2)nc2nc(N)sc12	–	23.5 µM (active)
